22 compounds from PubChem BioAssay can be followed below.

In experiment [1] the test system is XIP peptide (Xip251-270) binding. The experiment in a line: XIP fragment 251-270 binding compounds – biochemical, small-molecule microarray, fluorescence 635/667 nm, 0.1 µg/mL protein, primary screen (AID 1182). To be noted: fluorescent protein binding, 635 nm, higher = more signal, called active from +8 up or from −8 down.
Experiment [2] relates to XIP peptide (Xip251-270). The experiment in a line: compounds binding XIP fragment 251-270 – biochemical, small-molecule microarray, fluorescence 635/667 nm, 0.5 µg/mL protein, primary screen (AID 1183). To be noted: fluorescence 635 nm, higher = more signal.
Experiment [3] can be described thus: blood-stage malaria parasite viability loss – strain 3D7, DAPI fluorescence, 100 nL, primary screen (AID 1184).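 Further: parasites grown inside human red blood cells in medium with human serum.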 To be noted: P. falciparum 3D7 growth, 3 d, higher = more signal.
Experiment [4] has as its target Homeobox protein Hox-A13 (Mus musculus) (UniProt Q62424). Kind of experiment: disruptors of Hoxa13 oligonucleotide interaction – biochemical, fluorescence polarization, labeled oligonucleotide, primary screen (AID 1185). Particulars: Hoxa13:DNA binding, 15 min, higher = more signal, called active from +8 up or from −8 down. On the technique in general: In fluorescence polarisation assays a small probe gives low polarisation when free and higher when bound to something large.

The structures appear in SMILES notation. Activity calls are given as the source filed them.

Chain of Homeobox protein Hox-A13 (Mus musculus) (Q62424 whole entry, looked up): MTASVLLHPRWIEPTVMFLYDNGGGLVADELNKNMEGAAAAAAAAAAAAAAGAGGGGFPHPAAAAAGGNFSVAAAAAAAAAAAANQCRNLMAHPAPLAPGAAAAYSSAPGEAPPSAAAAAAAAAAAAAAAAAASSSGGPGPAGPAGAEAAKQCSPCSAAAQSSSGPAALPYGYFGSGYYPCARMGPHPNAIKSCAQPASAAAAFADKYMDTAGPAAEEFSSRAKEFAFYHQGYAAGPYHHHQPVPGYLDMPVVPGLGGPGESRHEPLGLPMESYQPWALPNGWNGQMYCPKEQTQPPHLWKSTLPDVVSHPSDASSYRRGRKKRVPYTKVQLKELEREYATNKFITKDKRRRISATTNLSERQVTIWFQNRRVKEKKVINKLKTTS

As to `CC(C)=CCCC(C)=CCON=C1C[C@@H](O)[C@@H](O)[C@@H]2[C@@H]3C(=O)N(c4ccc(F)cc4F)C(=O)[C@@H]3CC[C@@H]12`, the results for the composite z-score in experiment [1] and in experiment [2] were -0.0619 (inactive) and 0.542, respectively. Also, the results for the z-score in experiment [3] and in experiment [4] were -1.59 and -4.62 (inactive), respectively.

Regarding `CC(CCN1CCCCc2nc(C)c(C)cc21)=NO[C@H](C)c1cn([C@H](CO)Cc2ccccc2)nn1`, the composite z-score in experiment [1] was -0.28 (inactive); in experiment [2], 0.542. Also, the results for the z-score in experiment [3] and in experiment [4] were -1.56 and -5.13 (inactive), respectively.

In the case of `C#CCCCON=C1C[C@@H](O)[C@@H](O)[C@@H]2[C@@H]3C(=O)N(C(C)(C)C)C(=O)[C@@H]3CC[C@@H]12`, the composite z-score in experiment [1] is -0.0287 (inactive); in experiment [2], 0.109. Further, the z-score is -0.315 in experiment [3] and -3.44 (inactive) in experiment [4].

For `CO[C@@H]1C=CCC(=O)N2CCC[C@H]2C(=O)OC[C@@H](C)C(=O)OC[C@H]1C`, the values for the composite z-score in experiment [1] and in experiment [2] were 0.229 (inactive) and 0.826, respectively. Further, the z-score in experiment [3] is 0.432; in experiment [4], 0.772 (inactive).

For the compound `COC(=O)CC=C[C@H](C)[C@@H](OCc1cccc(Br)c1)[C@@H](C)[C@H](OC)C1CCCCC1`, the composite z-score is 0.685 (inactive) in experiment [1] and 0.768 in experiment [2]. For the same compound, the z-score in experiment [3] was 0.536; in experiment [4], 0.0373 (inactive).

With `CCOC(=O)[C@H](CC(C)C)NC(=O)CCC1CC(OC(=O)NCCc2ccc(F)cc2)CC2(CCCC(COC(=O)NCC(c3ccccc3)c3ccccc3)O2)O1` (stereo partly drawn), the composite z-score was 0.298 (inactive) in experiment [1] and 0.836 in experiment [2]. Moreover, the z-score in experiment [3] is -1.02; in experiment [4] it was -6.92 (inactive).

As for `CON=Cc1ccc(C(=O)N2[C@H](c3ccc(C)cc3)[C@@H](C)CC[C@H]2C(=O)OC)cc1`, the composite z-score in experiment [1] was -0.288 (inactive); in experiment [2] it was 0.488. Besides, the z-score in experiment [3] is -0.141; in experiment [4], -3.49 (inactive).

In the case of `CC(=O)OC[C@H]1O[C@H](CC=NO[C@H](C)c2cn([C@H](CO)Cc3ccccc3)nn2)C=C[C@@H]1OC(C)=O`, the values for the composite z-score in experiment [1] and in experiment [2] were 0.364 (inactive) and 0.289, respectively. In addition, the values for the z-score in experiment [3] and in experiment [4] were 0.242 and -1.83 (inactive), respectively.

Take `CCOC(=O)C1=NO[C@@]2(C=C(Br)C3(OCCCO3)[C@H]3O[C@H]32)C1`: the composite z-score in experiment [1] was 2.67 (inactive); in experiment [2], 0.512. Also, the z-score in experiment [3] was 0.522; in experiment [4], 0.14 (inactive).

On to `C#CCCCON=C1C[C@@H](O)[C@@H](O)[C@@H]2[C@@H]3C(=O)N(CCC(=O)OCC)C(=O)[C@@H]3CC[C@H]12`, for which the composite z-score was 0.768 (inactive) in experiment [1] and 0.493 in experiment [2]. The results for the z-score in experiment [3] and in experiment [4] were -0.206 and 1.24 (inactive), respectively.

With `CO[C@H]1COC(=O)CC=C[C@H](C)[C@@H](OC)COC(=O)[C@@H](C)NC(=O)CC=C[C@@H]1C`, the values for the composite z-score in experiment [1] and in experiment [2] were -0.303 (inactive) and 0.54, respectively. The z-score is -0.297 in experiment [3] and -1.25 (inactive) in experiment [4].

Take `COc1ccc(O[C@@H]2[C@H](O)CO[C@H]2C=Cc2ccccc2)cc1`: the composite z-score is 0.266 (inactive) in experiment [1] and -0.0143 in experiment [2]. For the same compound, the results for the z-score in experiment [3] and in experiment [4] were 0.465 and -1.16 (inactive), respectively.

Consider `O=C1CCCC(C2=CCCCC2=O)C1` (stereo not drawn), for which the composite z-score in experiment [1] is -0.273 (inactive); in experiment [2] it was 0.0997. In addition, the results for the z-score in experiment [3] and in experiment [4] were 0.488 and -1.63 (inactive), respectively.

For `C[C@H]1COC(=O)[C@@H]2CCCN2C(=O)[C@@H](C)COC(=O)[C@H](Cc2ccccc2)NC1=O`, the composite z-score is -0.102 (inactive) in experiment [1] and 0.435 in experiment [2]. For the same compound, the results for the z-score in experiment [3] and in experiment [4] were -0.735 and 0.163 (inactive), respectively.

With `O=C1[C@H]2[C@H]3[C@H](O)[C@H](O)CC(=NOC[C@@H](O)COCc4ccco4)[C@H]3CC[C@H]2C(=O)N1C[C@@H]1CCCO1`, the composite z-score is -0.149 (inactive) in experiment [1] and 0.605 in experiment [2]. The z-score in experiment [3] is 0.523; in experiment [4], -0.514 (inactive).

In the case of `CCOC(=O)CCN1C(=O)[C@H]2[C@H]3[C@H](O)[C@H](O)CC(=NOCc4ccccc4)[C@H]3CC[C@H]2C1=O`, the composite z-score is -0.207 (inactive) in experiment [1] and -0.0274 in experiment [2]. For the same compound, the z-score was 0.172 in experiment [3] and 0.313 (inactive) in experiment [4].

Regarding `COc1cccc([C@H]2Oc3ccc(OC)cc3C(=NOC[C@@H](C)[C@H](OCc3ccccc3)C(C)C)[C@@H]2O)c1`, the results for the composite z-score in experiment [1] and in experiment [2] were 0.305 (inactive) and -0.724, respectively. Further, the z-score in experiment [3] is -0.157; in experiment [4], -0.308 (inactive).

Regarding `CO[C@@H]1COC(=O)CC=C[C@@H](C)[C@H](OC)COC(=O)[C@@H](C)COC(=O)CC=C[C@H]1C`, the composite z-score in experiment [1] was -0.0671 (inactive); in experiment [2], -0.497. For the same compound, the z-score in experiment [3] is 0.301; in experiment [4], 0.372 (inactive).

In the case of `COc1cccc([C@H]2Oc3ccc(OC)cc3C(=NOC[C@@H](O)[C@H]3O[C@@H]4OC(C)(C)O[C@@H]4[C@H]3O)[C@@H]2O)c1`, the composite z-score was -0.815 (inactive) in experiment [1] and 0.697 in experiment [2]. Further, the z-score in experiment [3] was 0.187; in experiment [4] it was -3.04 (inactive).

Take `CC(C)=CCCC(C)=CCON=C1C[C@@H](O)[C@@H](O)[C@@H]2[C@@H]3C(=O)N(C(C)(C)C)C(=O)[C@@H]3CC[C@@H]12`: the composite z-score was -0.119 (inactive) in experiment [1] and 0.233 in experiment [2]. For the same compound, the z-score in experiment [3] is -1.34; in experiment [4], -1.09 (inactive).

Take `CO[C@H]1COC(=O)CCC[C@@H](C)[C@H](OC)COC(=O)[C@@H](C)NC(=O)CC=C[C@@H]1C`: the figures for the composite z-score in experiment [1] and in experiment [2] were -0.157 (inactive) and -0.0673, respectively. In addition, the z-score was -1.29 in experiment [3] and -1.94 (inactive) in experiment [4].

`CC(C)CON=C1C[C@@H](O)[C@@H](O)[C@@H]2[C@@H]3C(=O)N(C[C@@H]4CCCO4)C(=O)[C@@H]3CC[C@@H]12`: the composite z-score in experiment [1] is -0.0867 (inactive); in experiment [2], 0.205. Besides, the z-score in experiment [3] is 0.192; in experiment [4], -0.771 (inactive).
